Assay results as given in PubChem BioAssay (NCATS).
Records with an inconclusive call do not appear. Where a call stands in place of a potency, no number is given. Unmarked numbers belong to inactive results. Activity calls are given as the source filed them. Calls follow the shape of the full dose curve.

Key:
[1] = Primary qHTS for inhibitors of SARS-S pseudo-typed particle cell entry (AID 1479145); also: nearly all actives have a fitted effect of over 45% in size
[2] = Primary qHTS for Huh7 cytotoxicity: counterscreen for inhibitors of MERS-S pseudotyped particle cell entry (AID 1479147)
[3] = Primary qHTS for inhibitors of MERS-S pseudo-typed particle cell entry (AID 1479149); also: nearly all actives have a fitted effect of over 60% in size; also: potency is read from the fitted curve at half-maximal effect
[4] = Primary qHTS for Vero E6 cytotoxicity: counterscreen for inhibitors of SARS-S pseudo-typed particle cell entry (AID 1479150)

Oc1cccc(O)c1
Potency [1]: inactive
Potency [2]: inactive
Potency [3]: inactive
Potency [4]: inactive

Cn1nnc2c(C(N)=O)ncn2c1=O
Potency [1]: inactive
Potency [2]: inactive
Potency [3]: inactive
Potency [4]: inactive

CC(=O)OCC[N+](C)(C)C
Potency [1]: inactive
Potency [2]: inactive
Potency [3]: inactive
Potency [4]: inactive

CC(=O)OCC(=O)[C@@]1(OC(C)=O)[C@@H](C)C[C@H]2[C@@H]3C[C@H](F)C4=CC(=O)C=C[C@]4(C)[C@@]3(F)[C@@H](O)C[C@@]21C
Potency [1]: inactive
Potency [2]: inactive
Potency [3]: inactive
Potency [4]: inactive

Cc1cccn2c(=O)c(-c3nnn[nH]3)cnc12
Potency [1]: inactive
Potency [2]: inactive
Potency [3]: inactive
Potency [4]: inactive

CCCCCCCC(=O)OCC(COC(=O)CCCCCCC)OC(=O)CCCCCCC
Potency [1]: inactive
Potency [2]: inactive
Potency [3]: inactive
Potency [4]: inactive

O=C(O)CCC(=O)O
Potency [1]: inactive
Potency [2]: inactive
Potency [3]: inactive
Potency [4]: inactive

CC(=O)NCCCS(=O)(=O)O
Potency [1]: inactive
Potency [2]: inactive
Potency [3]: inactive
Potency [4]: inactive

NS(=O)(=O)c1cc(C(=O)NN2C[C@H]3[C@H]4CCC(C4)[C@H]3C2)ccc1Cl
Potency [1]: inactive
Potency [2]: inactive
Potency [3]: inactive
Potency [4]: inactive

CCCCCCOc1ccccc1C(N)=O
Potency [1]: inactive
Potency [2]: inactive
Potency [3]: 20 µM (active)
Potency [4]: inactive

Cc1ccsc1/C=C/C1=NCCCN1C
Potency [1]: inactive
Potency [2]: inactive
Potency [3]: inactive
Potency [4]: inactive

O=C(Oc1ccccc1C(=O)O)c1ccccc1O
Potency [1]: inactive
Potency [2]: inactive
Potency [3]: inactive
Potency [4]: inactive

O=C(O)COc1nn(Cc2ccccc2)c2ccccc12
Potency [1]: inactive
Potency [2]: inactive
Potency [3]: inactive
Potency [4]: inactive

O=C(O)c1ccccc1S
Potency [1]: inactive
Potency [2]: inactive
Potency [3]: inactive
Potency [4]: inactive

CCC[C@@H]1C[C@@H](C(=O)N[C@@H]([C@H]2O[C@H](SC)[C@H](O)[C@@H](O)[C@H]2O)[C@@H](C)O)N(C)C1
Potency [1]: inactive
Potency [2]: inactive
Potency [3]: inactive
Potency [4]: inactive

CCCCCCCCCCCCCCCCCCO
Potency [1]: inactive
Potency [2]: inactive
Potency [3]: inactive
Potency [4]: inactive

COc1ccccc1OCC(O)CO (centres undefined)
Potency [1]: inactive
Potency [2]: inactive
Potency [3]: inactive
Potency [4]: inactive

COc1cc2c(Nc3ccc(Br)cc3F)ncnc2cc1OCC1CCN(C)CC1
Potency [1]: inactive
Potency [2]: inactive
Potency [3]: inactive
Potency [4]: inactive

CC(C)C(=O)c1c(C(C)C)nn2ccccc12
Potency [1]: inactive
Potency [2]: inactive
Potency [3]: inactive
Potency [4]: inactive

Nc1ccn([C@@H]2CS[C@H](CO)O2)c(=O)n1
Potency [1]: inactive
Potency [2]: inactive
Potency [3]: inactive
Potency [4]: inactive

C[C@@H]1[C@H](O)[C@@H](C)/C=C/C=C\C=C\C=C\C=C\C=C\C=C\[C@H](O[C@@H]2O[C@H](C)[C@@H](O)[C@H](N)[C@@H]2O)C[C@@H]2O[C@](O)(C[C@@H](O)C[C@@H](O)[C@H](O)CC[C@@H](O)C[C@@H](O)CC(=O)O[C@H]1C)C[C@H](O)[C@H]2C(=O)O (stereo in doubt)
Potency [1]: inactive
Potency [2]: inactive
Potency [3]: inactive
Potency [4]: inactive

C[C@]12C=CC(=O)C=C1CC[C@@H]1[C@@H]2[C@@H](O)C[C@@]2(C)[C@H]1CC[C@]2(O)C(=O)CO
Potency [1]: inactive
Potency [2]: inactive
Potency [3]: inactive
Potency [4]: inactive

Cc1cc(O)cc(C)c1Cl
Potency [1]: inactive
Potency [2]: inactive
Potency [3]: inactive
Potency [4]: inactive

O=C(O)c1cccnc1
Potency [1]: inactive
Potency [2]: inactive
Potency [3]: inactive
Potency [4]: inactive

CCCCC(O)/C=C(C)/C=C/C=C/C(=O)N1CCCC1=O (centres undefined)
Potency [1]: inactive
Potency [2]: inactive
Potency [3]: inactive
Potency [4]: inactive

CC(=O)OCC(COC(C)=O)OC(C)=O
Potency [1]: inactive
Potency [2]: inactive
Potency [3]: inactive
Potency [4]: inactive

COc1ccc2cc1Oc1cc3c(cc1OC)CC[N+](C)(C)[C@H]3Cc1ccc(cc1)Oc1c(OC)c(OC)cc3c1[C@@H](C2)[N+](C)(C)CC3
Potency [1]: inactive
Potency [2]: inactive
Potency [3]: inactive
Potency [4]: inactive

NC[C@H]1O[C@H](O[C@H]2[C@H](O[C@@H]3O[C@H](CO)[C@@H](O)[C@H]3O)C(O)[C@H](N)C[C@@H]2N)[C@H](N)[C@@H](O)[C@@H]1O (some centres undefined)
outcome [1]: inactive [at 11.4 µM]
outcome [2]: inactive [at 11.4 µM]
outcome [3]: inactive [at 11.4 µM]
activity change, negative = cytotoxicity [4]: 0.563% [at 11.4 µM]

C=CCc1ccc(O)c(OC)c1
Potency [1]: inactive
Potency [2]: inactive
Potency [3]: inactive
Potency [4]: inactive

Cc1ccccc1N1CCN(CCc2nnc3n2CCCC3)CC1
Potency [1]: inactive
Potency [2]: inactive
Potency [3]: inactive
Potency [4]: inactive

OC[C@H]1O[C@@H](Oc2ccc(O)cc2)[C@H](O)[C@@H](O)[C@@H]1O
Potency [1]: inactive
Potency [2]: inactive
Potency [3]: inactive
Potency [4]: inactive

COc1cnc(NS(=O)(=O)c2ccc(N)cc2)nc1
Potency [1]: inactive
Potency [2]: inactive
Potency [3]: inactive
Potency [4]: inactive

Cc1nnc(SCC2=C(C(=O)O)N3C(=O)[C@@H](NC(=O)Cn4cnnn4)[C@H]3SC2)s1
Potency [1]: inactive
Potency [2]: inactive
Potency [3]: inactive
Potency [4]: inactive

O=C(O)c1cc(O)c(O)c(O)c1
Potency [1]: inactive
Potency [2]: inactive
Potency [3]: inactive
Potency [4]: inactive

Cc1c[nH]c2ccccc12
Potency [1]: inactive
Potency [2]: inactive
Potency [3]: inactive
Potency [4]: inactive

CSCC[C@H](NC(=O)[C@H](Cc1ccc(OS(=O)(=O)O)cc1)NC(=O)[C@@H](N)CC(=O)O)C(=O)NCC(=O)N[C@@H](Cc1c[nH]c2ccccc12)C(=O)N[C@@H](CCSC)C(=O)N[C@@H](CC(=O)O)C(=O)N[C@@H](Cc1ccccc1)C(N)=O
Potency [1]: inactive
Potency [2]: inactive
Potency [3]: inactive
Potency [4]: inactive
